PubChem BioAssay AID463173 (ICCB-Longwood Screening Facility, Harvard Medical School, 2010)
Among all 52,000 compounds or so, about 1,700 (3.3%) were called active. Cut-off read from the data, not from the text of the source: active = survival mostly below about 52% (no sharp cut-off); inactive = mostly above about 56%. What follows is part of a selection rich in actives, with near analogues and random picks from the rest.

system: Wild type; assay: S. aureus survival, RN4220 and DeltatarO strains – OD600, teichoic acid synthesis inhibitors, primary screen (AID 463173); conditions: S. aureus RN4220 wild type/DeltatarO growth, OD600, 18 h, stronger effect = lower value, screened at 18.75 µg/mL (by protocol)

Compound | survival
COc1ccc(-c2cc(C)no2)cc1S(=O)(=O)N1CCc2ccccc21 | 76% (inactive)
CCOc1ccc(-c2cc(NC(=O)Nc3ccccc3Cl)c(C(=O)OC)s2)cc1 | 50% (inactive)
CC(=O)N1c2c(cc(Br)cc2S(=O)(=O)NCc2ccccc2Cl)CC1C (centres undefined) | 73% (inactive)
Cc1cc(C)cc(NC(=O)CN2C(=O)CSc3ccc(S(=O)(=O)N4CCCC4)cc32)c1 | 88% (inactive)
COc1cccc(NC(=O)C2=C(C)C(=O)OC23CCN(C(C)=O)CC3)c1 | 79% (inactive)
CCNc1cc(N2CCN(C3CCCCC3)CC2)c2noc3c2c1C(=O)c1ccccc1-3 | 84% (inactive)
COC(=O)c1ccc([C@@H]2Nc3c(C)cc(C)cc3[C@@H]3C=CC[C@@H]32)cc1 | 87% (inactive)
CCc1nccn1S(=O)(=O)c1cc(Br)ccc1Br | 69% (inactive)
N#Cc1c(NC(=O)c2ccco2)sc2c1CCCC2 | 104% (inactive)
COc1ccc(NC(=O)c2oc3ccc(S(=O)(=O)N4CCCCC4)cc3c2C)cc1Cl | 73% (inactive)
Cc1ccc(CNC(=O)c2ccc(CSCc3ccc(Cl)cc3)o2)cc1 | 85% (inactive)
O=C(CSc1nnc(-c2ccccc2Br)n1-c1ccccc1)c1ccc(F)cc1 | 4% (active)
COc1ccccc1N1CCN(c2ncnc3c2cnn3-c2ccc(C)cc2)CC1 | 63% (inactive)
CCOC(=O)c1cc(-c2ccccc2)nn1Cc1ccccc1 | 2% (active)
CCOc1cc(Cn2c(-c3ccc(O)c(OCC)c3)nc3ccccc32)ccc1O | 80% (inactive)
Cc1ccc(CNC(=O)CSc2c3c(nc4cc(Cl)ccc24)CCCC3)cc1 | 83% (inactive)
Cc1nc2c(-c3ccccc3)c(C)[nH]n2c(=O)c1Cc1ccc(C(C)C)cc1 | -5% (active)
Cc1nn(C(=O)c2ccccc2F)c(C)c1S(=O)(=O)N1CCCCCC1 | 70% (inactive)
O=C1N(Cc2ccccc2)c2ccccc2C1(O)c1c[nH]c2ccccc12 (centres undefined) | 67% (inactive)
CCCCN(C)C(=O)CSc1c2c(nc3ccc(Cl)cc13)CCCC2 | -2% (active)
COC(=O)c1ccc([C@@H]2Nc3c(cccc3C(F)(F)F)[C@@H]3C=CC[C@@H]32)cc1 | 3% (active)
CCN1CCN(c2cc(C)c3cc(NC(=O)c4cc(Cl)ccc4OC)ccc3n2)CC1 | 2% (active)
CCOC(=O)C1C(=O)N(C(=O)c2cncc(Br)c2)CC1c1ccccc1 (centres undefined) | 112% (inactive)
CN(C)CCNC(=O)Cc1ccc(NC(=O)N2CCCCc3ccccc32)cc1 | 75% (inactive)

Compound | survival
Cc1ccc(NC(=O)CCc2nnc3n(C)c(=O)c4sccc4n23)cc1C | 72% (inactive)
Cc1ccc(CNC(=O)CSc2nc3n[nH]c(C)c3c(=N)n2-c2cccc(C)c2)cc1 | 133% (inactive)
CC(C)CCNC(=O)CCC(=O)N1Cc2ccccc2Oc2ncccc21 | 65% (inactive)
CCc1ccc(NC(=O)N2CCN(C(=O)c3nsc4ccccc34)CC2)cc1 | 76% (inactive)
Cc1cccc(C(=O)NNc2ncnc3c2cnn3-c2ccc(C)cc2C)c1 | 124% (inactive)
Cc1cccc(-c2noc(CN(C(=O)c3ccc(C)c(C)c3)C(C)C)n2)c1 | 0% (active)
CCOC(=O)Cn1c(=O)oc2cc(S(=O)(=O)N3CCN(c4ccc(C(C)=O)cc4)CC3)ccc21 | 81% (inactive)
Cc1cccc(CC(=O)NC2CC(=O)N(c3cccc(F)c3)C2)c1 (centres undefined) | 60% (inactive)
CCOC(=O)c1cc2c(=O)n3ccccc3nc2n(Cc2ccco2)c1=NC(=O)c1ccc(C(C)(C)C)cc1 | 72% (inactive)
O=C(CCn1cnc2onc(-c3ccc(F)cc3)c2c1=O)N1CCN(c2ccccc2)CC1 | 75% (inactive)
COc1ccc(C2=CC(c3cccc(C)c3)n3nnnc3N2)cc1 (centres undefined) | 71% (inactive)
Cc1ccc2oc(-c3cc(NC(=O)c4oc5ccccc5c4C)ccc3Cl)nc2c1 | 81% (inactive)
COc1cccc(N2CCN(C(=O)c3cnc4c(C)cccn4c3=O)CC2)c1 | 91% (inactive)
COc1ccc(CNC(=O)c2ccc(-c3nc(CSc4ccccc4)c(C)o3)cc2)cc1OC | 77% (inactive)
Cc1ccc2nc(N3CCC(C(=O)N4CCN(c5cccc(Cl)c5)CC4)CC3)[nH]c2c1 | 74% (inactive)
Cc1ccc(Cl)cc1NC(=O)c1ccc(NC(=O)N2CCSc3ncccc32)cc1 | 71% (inactive)
COCCCNC(=O)C(=O)NCC(c1ccc2c(c1)OCO2)N1CCOCC1 (centres undefined) | 87% (inactive)
O=C1C2=C(Nc3ccccc3SC2c2ccc(C(F)(F)F)cc2)c2ccccc21 (centres undefined) | 36% (inactive)
CCN(CC)c1ccc(NC(=O)c2cnc3c(-c4ccccc4)c(C)nn3c2C)c(C)c1 | 85% (inactive)
CCCCCCn1c(/C=C/c2ccccc2)nc2ccccc21 | 0% (active)
O=C1CCCC2=C1C(c1ccc3c(c1)OCO3)c1c([nH]c(=O)[nH]c1=O)N2 (centres undefined) | 111% (inactive)
COc1ccc(S(=O)(=O)NCCc2csc(-c3ccc(F)cc3)n2)cc1F | 81% (inactive)
COc1ccc(Cn2c(CNS(=O)(=O)c3ccc4c(c3)CCCC4)nc3cccnc32)cc1 | 133% (inactive)
CCCCOc1ccc(S(=O)(=O)Nc2ccc(-c3ccc(N4CCCCCC4)nn3)cc2)cc1 | 75% (inactive)

Compound | survival
COc1ccc(-c2cc(C(F)(F)F)nc(-n3nc(C(F)(F)F)cc3C)n2)cc1 | 50% (inactive)
CN(C)CCNC(=O)c1ccc2c(c1)N(Cc1c(F)cccc1Cl)C(=O)c1ccccc1S2 | 105% (inactive)
COc1ccc(-c2cc(C(=O)Nc3cccnc3Cl)no2)cc1OC | 140% (inactive)
COc1ccc(CCNC(=O)CCc2c(C)nc3c(-c4ccc(F)cc4)c(C)nn3c2C)cc1OC | 137% (inactive)
COc1ccc(-c2cc(-c3ccccc3)nc(SCC(=O)Nc3ccccc3C)c2C#N)cc1 | 70% (inactive)
CCOC(=O)Cc1ccc(NC(=O)NCc2cccn2Cc2ccccc2)cc1 | -6% (active)
Cc1ccc(-c2nc3ncccc3o2)cc1NC(=O)c1ccc(-c2ccc(Cl)cc2)o1 | 73% (inactive)
O=C(CC1(O)C(=O)N(CCc2ccccc2)c2ccc(Br)cc21)c1ccc(F)cc1 (centres undefined) | 4% (active)
Cc1nc2c(C(=O)NCCc3ccc(Cl)cc3)c[nH]n2c(=O)c1Cc1ccccc1F | -11% (active)
CCOC(=O)c1c(-c2ccccc2)oc2ccc(NS(=O)(=O)c3ccccc3)cc12 | 7% (active)
CCOc1ccc(C(=O)Nc2cccc(C(=O)OCc3cc(=O)n4cc(C)sc4n3)c2)cc1 | 81% (inactive)
CCOC(=O)c1cnc2ccc(OC)cc2c1Nc1cccc(C(C)=O)c1 | 2% (active)
COc1ccc(S(=O)(=O)N(CC(=O)N2CCC(C)CC2)c2ccc(C)cc2)cc1 | 89% (inactive)
Cc1n[nH]c(=S)n1CC(=O)N1c2ccccc2CCc2ccccc21 | 102% (inactive)
Cc1ccc(-n2nc(C)c3nc(CCC(=O)Nc4cccc(F)c4)c(=O)n(C)c32)cc1 | -6% (active)
C#CC(C)(CC)NC(=O)Cn1nnc(-c2ccc(OCc3ccccc3Cl)cc2)n1 (centres undefined) | 74% (inactive)
CC1CCN(S(=O)(=O)c2ccc3nc(NCc4ccccc4)ccc3c2)CC1 | 131% (inactive)
COc1ccc(-c2cc(C(F)(F)F)c(C#N)c(SCC(=O)Nc3cccc(C)c3)n2)cc1 | 74% (inactive)
Cc1cc(N2CCCCC2)nc2ccc(NC(=O)c3cccc(Cl)c3)cc12 | -2% (active)
Cc1cccc(C(=O)Nc2nnc(S(=O)(=O)N(C)Cc3ccccc3)s2)c1 | 29% (inactive)
COc1ccc(N2CCN(C(CNC(=O)C(=O)NCCc3ccccc3)c3cccnc3)CC2)cc1 (centres undefined) | 84% (inactive)
CCOC(=O)c1ccc(NC(=O)CN2C(=O)c3cccnc3Sc3ccccc32)cc1 | 66% (inactive)
Cc1ccccc1-c1nc(CS(=O)CC(=O)N2CCN(c3cc(Cl)ccc3C)CC2)c(C)o1 (centres undefined) | 10% (active)
O=C(Nc1c(C(=O)N2CCN(c3ccccc3)CC2)oc2ccccc12)c1ccco1 | 10% (active)

Compound | survival
CCn1cc(S(=O)(=O)c2ccccc2)c(=O)c2cc(F)c(F)cc21 | 82% (inactive)
Cc1cc(C)cc(OCCn2c(CCNC(=O)C3CCCCC3)nc3ccccc32)c1 | 105% (inactive)
COc1ccc(Cn2c(CNS(=O)(=O)c3ccc(Cl)s3)nc3cccnc32)cc1 | 78% (inactive)
C=CCNC(=O)Nc1c[nH]c2ccccc2c1=O | 111% (inactive)
CCc1ccc(OCC(=O)Nc2ccc(Cl)c(-c3nc4cc(C)cc(C)c4o3)c2)cc1 | 51% (inactive)
CCCCCn1c(CNC(=O)c2ccc(F)cc2)nc2ccccc21 | 90% (inactive)
CCCn1c(NCc2ccc(N(CC)CC)cc2)nc2ccccc21 | 0% (active)
CC(=O)N1CCc2c(sc3c2c(=O)n(Cc2ccccc2)c(=O)n3Cc2ccccc2Cl)C1 | 98% (inactive)
CCN(CC)S(=O)(=O)c1ccc(NC(=O)[C@H](CSCc2ccccc2)N2Cc3ccccc3C2=O)cc1 | 130% (inactive)
CCCn1c(SCC(=O)N2CCCC2)nnc1C(C)C | 105% (inactive)
Cc1ccc(CNC(=O)C2CCCN(Cc3nc(-c4cccc(C)c4)oc3C)C2)cc1 (centres undefined) | 4% (active)
CCCn1cc(S(=O)(=O)c2ccccc2)c(=O)c2cc(F)c(N3CCCC(C)C3)cc21 (centres undefined) | 71% (inactive)
CCn1c(O)c(/C=C/c2nc3ccccc3n2CC)sc1=S | 108% (inactive)
O=C(Nc1ccccc1O)c1cccc(S(=O)(=O)Nc2ccccc2O)c1 | 108% (inactive)
COc1ccccc1N=C1SC(C(=O)Nc2ccccc2OC)CC(=O)N1C (centres undefined) | 73% (inactive)
CN(C)c1ccc(NC(=O)CN2C(=O)c3ccccc3Sc3ccc(C(=O)N4CCCC4)cc32)cc1 | -4% (active)
CCc1ccc(CNC(=O)c2cc3c(=O)n(Cc4cccs4)ccc3nc2C)cc1 | 0% (active)
Cc1ccccc1Cn1nnc2c(=O)[nH]c(C3CCN(C(=O)c4ccc(F)cc4)CC3)nc21 | 74% (inactive)
COc1ccc(OCC(=O)OCc2cc(=O)n3cc(C)sc3n2)cc1 | 1% (active)
COc1ccc(CNC(=O)CSc2c3c(nc4ccc(Cl)cc24)CCCC3)cc1 | 76% (inactive)
COc1cccc(-c2nnc3sc(CN4CCCCC4)cn23)c1 | 68% (inactive)
Cc1nc2ccccc2c(=O)n1-c1ccc(NC(=O)c2cccc([N+](=O)[O-])c2)cc1 | 59% (inactive)
